# Results taken from PubChem BioAssay AID2078 (The Scripps Research Institute Molecular Screening Center, 2009).
# Calls of active or inactive are those of the source. The rule behind the calls is not given here.
# Assay: STAT3 blockade with qPCR and toxicity readouts – cell-based, STAT1 panel, cytotoxicity, late-stage follow-up (AID 2078)
# Settings: STAT3/STAT1 inhibition panel, cell reporter assay, Quantitative PCR; qPCR mRNA fold change, at 10 µM, stronger effect = lower value
structure (smiles),measurement,value
c1ccc(CC2CCN(c3ncnc4sccc34)CC2)cc1,fold change,0.68
same,outcome,active; probe
